# Source: PubChem
# This is a sample that favours compounds with a hit; in the whole collection about 9.3% have one here.
# ELG1 genotoxic: qHTS screen for small molecules that induce genotoxicity in human embryonic kidney (HEK293T) cells expressing luciferase-tagged ELG1. hit rate 1.3% among 330,000. AID 504466, 2011. Potency, µM (titrated, usually from 46 µM), for the others: at the top dose activity change, positive = activation, hits mostly activators. HEK293T ELG1-luciferase reporter, luminescence, 16 h; further: % of control where 0% means no effect; nearly all actives have a fitted effect of over 60% in size
#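 Cells (2,000/well) expressing the ELG1-luciferase fusion are dosed by pin tool and kept 16 hr at 37 °C, 5% CO2. Signal comes from ONE-Glo luciferase reagent after 30 min at room temperature.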
# FLuc modulator: qHTS profiling assay for firefly luciferase inhibitor/activator using purifed enzyme and Km concentrations of substrates (counterscreen for miR-21 project). Luciferin 4-monooxygenase (Photinus pyralis), P08659. purified FLuc, Km substrates, luminescence inhibition. Potency, µM (top dose mostly 57.5 µM), for the others: at the highest dose activity change, negative = inhibition, actives largely listed as inhibitors. hit rate 6.9% among 360,000. AID 588342, 2011;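 further: plate controls were vehicle for no effect and reference inhibitor for full effect; nearly all actives have a fitted effect of over 55% in size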
# Target sequence (P08659 whole entry, looked up): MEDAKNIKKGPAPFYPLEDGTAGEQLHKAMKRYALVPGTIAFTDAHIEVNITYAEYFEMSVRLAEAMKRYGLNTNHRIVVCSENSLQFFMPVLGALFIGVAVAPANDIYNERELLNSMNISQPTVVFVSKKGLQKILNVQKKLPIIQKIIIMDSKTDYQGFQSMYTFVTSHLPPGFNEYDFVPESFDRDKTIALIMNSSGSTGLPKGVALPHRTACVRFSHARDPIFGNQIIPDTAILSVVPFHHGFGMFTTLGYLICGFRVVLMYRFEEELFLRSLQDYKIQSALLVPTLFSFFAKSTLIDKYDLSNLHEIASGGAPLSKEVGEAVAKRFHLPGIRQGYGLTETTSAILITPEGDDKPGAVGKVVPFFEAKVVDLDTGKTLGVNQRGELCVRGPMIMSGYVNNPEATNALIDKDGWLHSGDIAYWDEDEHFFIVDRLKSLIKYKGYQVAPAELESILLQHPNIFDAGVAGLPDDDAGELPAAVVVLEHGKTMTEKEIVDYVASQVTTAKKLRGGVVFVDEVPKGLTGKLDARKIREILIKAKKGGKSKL
#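 Purified P. pyralis luciferase, 10 nM final, with Km-level 10 uM D-luciferin and 10 uM ATP in 50 mM Tris acetate pH 7.5, 10 mM Mg acetate, 0.01% Tween-20, 0.05% BSA; 6-point qHTS titration about 60 µM downward; luminescence read.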
# Rab9 prom act: qHTS Assay for Rab9 Promoter Activators; Huh7 Rab9 promoter-luciferase reporter, luminescence, 24 h; Potency, µM (titrated, usually from 9.22 µM), inactives show at the top dose activation, negative = inhibition, hits mostly activators; hit rate 2.8% among 320,000; AID 485297, 2010; further: % of control where 0% means no effect; nearly all actives have a fitted effect of over 60% in size
#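 Stable Rab9-luc Huh7, 1500 cells/well, 2 h settle; cmpd in DMSO, 24 h, 37 °C/5% CO2; luciferase reagent 10 min RT; luminescence.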
# SMN2 splice enh: qHTS Assay for Enhancers of SMN2 Splice Variant Expression. HEK293 SMN2-luciferase splicing reporter, luminescence, 30-36 h. Potency, µM (titrated, usually from 46.1 µM), for inactives: at the highest dose activity change, positive = activation, usual class: activators. hit rate 2.8% among 210,000. AID 1458, 2008; further: % of control where 0% means no effect; nearly all actives have a fitted effect of over 55% in size
#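 qHTS luciferase splicing reporter: luminescence rises when SMN2 exon 7 is included in transfected HEK293 cells. Compound exposure lasted 30-36 h at 37C, with 4.5 mM final sodium butyrate as control, followed by a ONE-Glo read.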
# ELG1 DNA repair: qHTS screen for small molecules that inhibit ELG1-dependent DNA repair in human embryonic kidney (HEK293T) cells expressing luciferase-tagged ELG1. AID 504467, 2011. hit rate 2.3% among 330,000. HEK293T ELG1-luciferase reporter, luminescence, 16 h; DNA damage induced by 5-fluorouridine. Potency, µM (titrated, usually from 46.1 µM), without a hit: at the top dose activity change, negative = inhibition, most hits filed as inhibitors; further: on the % scale 0 is the no-effect control and ±100 the full control effect; nearly all actives have a fitted effect of over 55% in size
#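 HEK293T cells expressing luciferase-tagged ELG1 (2,000/well) received 5-Fluorouridine plus compound or DMSO for 16 hr at 37 °C. Luciferase was read by ONE-Glo luminescence after 30 min at room temperature.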
# NPC1 promoter act: qHTS Assay for NPC1 Promoter Activators; Potency, µM (top dose mostly 9.22 µM), for the others: at the top dose activation, hits mostly activators; Huh7 NPC1 promoter luciferase reporter, 24 h; hit rate 2.4% among 320,000; further: % of control where 0% means no effect; nearly all actives have a fitted effect of over 60% in size
#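 Compounds in DMSO were transferred onto Huh7 NPC1-luciferase reporter cells pre-incubated 2 h; after 24 h at 37 °C, Amplite reagent was dispensed and luminescence recorded 10 min later.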
# Starred values were filed as active, the others as inactive; ? = inconclusive; / = no result given. The call rests on the fitted dose curve; in most records, active means well fitted curve in the direction sought with a large enough effect; inconclusive means small, poorly fitted or top-dose-only effect, or another doubt; inactive means no such curve, though single readings can be large; an effect the other way counts as inactive or inconclusive. Potency means the concentration at half of the fitted maximal effect.
SMILES,ELG1 genotoxic,FLuc modulator,Rab9 prom act,SMN2 splice enh,ELG1 DNA repair,NPC1 promoter act
CCN(CC)CCn1c2c(c(SCC(=O)Nc3ccccc3Cl)nc1=O)CCC2,-8%,1%,-4%,/,-3%,5%
CCOc1ccc2nc(N3CCC(C(=O)NC4CCCCC4)CC3)sc2c1,4%,?,15%,/,21%,24%
Nc1ccc(Cc2nc3cc4ccccc4cc3[nH]2)cc1,14%,19µM*,?,13µM*,?,?
O=C(Nc1cccc([N+](=O)[O-])c1)N1CCCc2ccccc21,16%,0%,9%,/,?,1%
O=C(/C=C/Nc1ccc(F)cc1)c1ccco1,2.1µM*,0.95µM*,2.8µM*,16µM*,?,4µM*
O=C(CSc1ccc(Cl)cc1)Nc1ncccn1,3%,-10%,13%,2%,?,6%
CCN(CC)S(=O)(=O)c1ccc(N=Nc2c(C)[nH]n(C(N)=S)c2=O)cc1,16%,8.5µM*,?,?,?,?
COc1ccc(-c2cc(C(=O)N3CCOCC3)c3cc(C)ccc3n2)cc1,2%,17µM*,0%,1%,-2%,5%
CC(=O)N1CCc2cc(S(=O)(=O)NC(C(=O)NC(C)c3ccccc3)C(C)C)ccc21 (configuration not stated),0%,1%,-5%,/,2%,-6%
COC(=O)c1ccccc1NC(=O)c1sc2nc(C)cc(C)c2c1NC(=O)c1ccccc1Cl,/,1%,/,11%,/,/
O=c1c2ccccc2nc2oc3ccccc3n12,10µM*,7.6µM*,1.6µM*,/,?,1.6µM*
COc1ccc(NC(=O)CN2C(=O)c3ccccc3S2(=O)=O)cc1S(=O)(=O)N1CCOCC1,2%,1%,1%,/,10%,2%
Cn1c(SCC(=O)Nc2ccc3nc(SCC(=O)N4CCCC4)sc3c2)nnc1-c1ccc(N)cc1,-1%,-13%,-2%,-5%,8.2µM*,-1%
CSc1ccc(CNc2ccccn2)cc1,?,15µM*,?,12%,?,?
O=C(O)c1ccc(Nc2nc(-c3cccnc3)cs2)cc1,8%,5.4µM*,?,/,?,?
O=C(O)CNC(=O)/C=C/c1ccc(Cl)cc1Cl,-6%,24µM*,6%,-5%,17%,-3%
CCCOC(=O)c1ccc(NC(=O)C2CCCO2)cc1 (configuration not stated),?,?,4µM*,?,?,?
Cc1cc(C)c2nc3sc(C(=O)N4CCOCC4)c(N)c3cc2c1,1.5µM*,0.21µM*,?,/,?,2.2µM*
CCC(C)(C)NC(=O)C(c1ccc(OC)cc1)N(C(=O)CCC(=O)Nc1cc(C)on1)C(C)(C)C (configuration not stated),?,1%,-1%,/,2%,-2%
Clc1cccc(Nc2ncnc3c2nc2n3CCCCC2)c1,/,6.7µM*,/,/,/,/
Cc1cccc(CCNS(=O)(=O)c2ccc3c(c2)CCN3C(=O)CCC(=O)O)c1,1%,0%,0%,/,3%,-5%
CN(C)S(=O)(=O)N(CC(=O)Nc1ccc(F)c(F)c1)c1ccccc1,-3%,1%,-3%,-7%,3%,1%
O=C(COC(=O)Cc1ccccc1[N+](=O)[O-])NCc1ccccc1Cl,0%,-1%,1%,-2%,1%,1%
CC(OC(=O)c1ccccc1)C(=O)NCc1ccco1 (configuration not stated),-1%,/,/,/,0%,/
Cc1sc2ncnc(NCC(O)c3ccccc3)c2c1C (configuration not stated),-9%,19µM*,-10%,/,-3%,-1%
SMILES,ELG1 genotoxic,FLuc modulator,Rab9 prom act,SMN2 splice enh,ELG1 DNA repair,NPC1 promoter act
Fc1ccccc1Nc1nc2ccccc2o1,2.1µM*,1.5µM*,0.4µM*,/,?,0.71µM*
CN(C)c1cccc(-c2csc(N3CCC(C(N)=O)CC3)n2)c1,9%,/,/,/,?,/
COc1cccc(-c2cc(C(=O)NCC3CCCO3)c3cc(C)cc(C)c3n2)c1 (configuration not stated),15%,1.9µM*,16%,/,12%,-4%
CN(/N=C/c1cc(Br)cc(Br)c1O)c1cccc(C(F)(F)F)n1,-6%,-3%,-1%,/,7.3µM*,13%
COc1ccc(C(=O)/C=C2\NCC3c4ccccc4CCN3C2=O)cc1 (configuration not stated),0%,6µM*,?,9%,?,23%
O=C(Nc1cccc(F)c1)Nc1ccc2c(c1)CCC2,?,3.4µM*,2.5µM*,/,?,2.5µM*
CCOC(=O)Cc1c(C)nc2c(-c3ccccc3)cnn2c1C,14%,?,28%,17%,?,14%
CNc1ncc(C(=O)c2ccc(-c3ccccc3)cc2)s1,?,3µM*,2.5µM*,/,?,2µM*
COc1ccc(Cl)cc1N1C(=O)CN(Cc2cc(OC)c(OC)c(OC)c2)C1=S,-7%,-17%,-4%,/,?,-6%
O=C(c1ccc2c(c1)OCO2)n1nnc2ccccc21,-1%,6.7µM*,1%,-8%,-2%,-3%
Cn1c(CO)cnc1-c1ccccc1,2%,-1%,2%,/,3%,1%
O=C1/C(=N\S(=O)(=O)c2cccs2)C([n+]2ccccc2)=C([O-])c2ccccc21,-17%,1%,-37%,/,2.6µM*,-25%
CCOC(=O)CCCSc1nc(-c2ccc3c(c2)OCO3)cc(C(F)(F)F)c1C#N,-1%,2%,-3%,2%,9%,0%
O=C(/C=C/NCC(=O)c1ccccc1)c1ccc(Br)cc1,4%,-17%,13%,11%,?,9%
CCCOc1ccc(/C=N/Nc2ccccn2)cc1OC,?,3.4µM*,2µM*,10µM*,?,?
Cc1ccc(NC(=O)Nc2ccc(F)c(Cl)c2)cc1,8%,4.3µM*,?,13µM*,?,?
Oc1ccc(Nc2nc(-c3cccnc3)cs2)cc1,?,9.5µM*,1%,/,?,21%
Cc1nc2ccn(Cc3ccco3)c(=O)c2cc1C(=O)N1CCN(c2ccc(F)cc2)CC1,/,0%,/,/,/,/
CCCCCC(=O)O/N=C(\C)c1ccn(S(=O)(=O)c2ccccc2)c1,-1%,4%,0%,/,1%,1%
Cc1csc(NC(=O)c2oc3ccccc3c2C)n1,?,1.7µM*,3.5µM*,/,?,3.2µM*
